From PubChem BioAssay
IL-2 act – IL-2 activation | IL-2 activation reporter assay, cell-based qHTS; stimulated with anti-CD3/CD4/CD28 beads; in transgenic mouse T cells | activation, % (series mostly up to about 46 µM) | actives 0.065% (n = 360,000) | AID 652025; in the data active = activation above about 50%; note: 0% is about no effect
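Unstimulated transgenic mouse T cells, 750 per well, received compound and, after 60 minutes, anti-CD3/anti-CD4 bead plus anti-CD28 stimulation. EGFP and DsRed were quantified after 18 hours.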
Giardia kill – Giardia lamblia killing; Giardia lamblia trophozoite viability; activity change, % at 7.66 µM, hits read low; actives 0.15% (n = 340,000); AID 540267; in the data active = activity change below about -80%;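 note: parasites exposed to compound for two days anaerobically before the ATP read; % is set by controls: 0 for no effect and ±100 for the full control effect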
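Media and compound were dispensed first, then trophozoites at 100 cells/well; plates sat 48 hrs at 37 deg C without oxygen before ATP luminescence reagent was added and read after 15-30 min at room temperature.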
RXFP1 agonist – activates the human relaxin receptor RXFP1; Q9HBX9; HEK293T-RXFP1 cAMP TR-FRET, 30 min; response scale: percent of porcine relaxin response, buffer zero; Potency, µM (doses to about 57.5 µM), without a hit: at the top dose activation, usual class: activators; actives 0.3% (n = 370,000); AID 2676; note: potency is the fitted concentration of half-maximal effect; % is set by controls: 0 for no effect and ±100 for the full control effect; nearly all actives have a fitted effect of over 60% in size
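Agonist response is measured as cAMP accumulation in an RXFP1-transfected HEK293T line under PDE4 inhibition. Values are scaled between buffer-only and 29 nM porcine relaxin, and EC50s come from standard Hill equation fits.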
BRCA1 expr act – activators of BRCA1 expression; AID 624202; Potency, µM (highest dose often 46.1 µM), for inactives: at the top dose activation, usual class: activators; MCF7-BRCA1-FFLuc reporter, luminescence, 48 h; response scale: scaled: vehicle 0%, 10 µM genistein 100%; actives 1.1% (n = 380,000); note: potency is the fitted concentration of half-maximal effect; nearly all actives have a fitted effect of over 80% in size
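First, MCF7-BRCA1-FFLuc cells (2000/well) attach for 2 h; next, compounds are pin-added and incubated 48 h at 37 °C; finally, luciferase reagent is added and luminescence read after 15 min.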
RXFP1 antag – blocks the human relaxin receptor RXFP1 | HEK293-RXFP1, relaxin-stimulated cAMP HTRF, 30 min; hits give low values | activity change, negative = inhibition, % at 57.5 µM | actives 0.59% (n = 350,000) | AID 1259400;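 active = activity change of -60% or lower, but not beyond a set lower limit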; note: % is set by controls: 0 for no effect and ±100 for the full control effect
NPSR antag – antagonists of human neuropeptide S receptor cAMP signaling; Q6W5P4; CHO-NPSR cells, cAMP TR-FRET, antagonist mode; Potency, µM (doses to about 38.3 µM), for the others: at the highest dose activity change, negative = inhibition, actives largely listed as inhibitors; actives 1% (n = 220,000); AID 1461; note: potency is the fitted concentration of half-maximal effect; % is set by controls: 0 for no effect and ±100 for the full control effect; nearly all actives have a fitted effect of over 50% in size
Target sequence (Q6W5P4 whole entry, looked up): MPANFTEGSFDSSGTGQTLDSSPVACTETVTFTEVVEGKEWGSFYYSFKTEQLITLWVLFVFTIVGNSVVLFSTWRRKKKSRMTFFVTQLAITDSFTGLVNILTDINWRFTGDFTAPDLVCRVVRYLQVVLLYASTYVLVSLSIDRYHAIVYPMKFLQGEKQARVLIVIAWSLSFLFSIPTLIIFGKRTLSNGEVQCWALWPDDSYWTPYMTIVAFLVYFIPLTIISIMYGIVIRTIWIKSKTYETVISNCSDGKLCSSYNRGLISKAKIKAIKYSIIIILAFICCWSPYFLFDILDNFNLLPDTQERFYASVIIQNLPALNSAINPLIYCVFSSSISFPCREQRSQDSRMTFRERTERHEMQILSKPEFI
* marks the source's active call; other numbers are inactive results; [ ] = remark or other dose. Rows were chosen to be rich in hits. Some 1.9% of all compounds tested hit in one or more screens of this group. Unless noted, calls come from the whole dose curve; as a rule, active = well fitted curve in the direction sought with a large enough effect; inconclusive = small, poorly fitted or top-dose-only effect, or another doubt; inactive = no such curve, though single readings can be large; an effect the other way counts as inactive or inconclusive.

Screening COCc1cc(=O)[nH]c(Nc2nc3ccccc3o2)n1 returned IL-2 act -2, Giardia kill -13, RXFP1 agonist -2%, BRCA1 expr act -20%, RXFP1 antag -10 and NPSR antag -20%[46.1 µM].
`CCn1ccc(C(=O)Nc2ccc(Cl)cn2)n1` gave IL-2 act -2, Giardia kill 20, RXFP1 agonist 0%, BRCA1 expr act 2.5µM*, RXFP1 antag -1 and NPSR antag 0%[46.1 µM].
`N#CC1=C(c2ccccc2)/C(=C/c2ccccc2)OC1=O` gave IL-2 act 1, Giardia kill -4, RXFP1 agonist 1%, BRCA1 expr act -91% and NPSR antag 2.5µM*.
Screening O=C(NC1CCCC1)c1cc(-c2ccccc2O)on1 returned IL-2 act 3, Giardia kill -12, RXFP1 agonist -1%, BRCA1 expr act 2.8µM* and RXFP1 antag -4.
Screening CN1/C(=C\C(=O)c2ccco2)C(C)(C)c2ccccc21 returned IL-2 act -1, Giardia kill 14, RXFP1 agonist 0%, BRCA1 expr act -53%, RXFP1 antag -86* and NPSR antag -12%[46.1 µM].
Cc1nnsc1S(=O)c1ccc(Cl)c(Cl)c1 (stereo not given) was read as IL-2 act 3, Giardia kill 6, RXFP1 agonist 1%, BRCA1 expr act -58% and RXFP1 antag 6.
For O=[N+]([O-])c1ccc(C=NNc2ccccc2)cc1 the results were IL-2 act 0, Giardia kill -9, BRCA1 expr act 15% and RXFP1 antag -14.
Screening c1ccc(CSc2nnc3c4ccccc4c4ccccc4c3n2)cc1 returned RXFP1 agonist 0% and NPSR antag 3%.
`CC(=O)Nc1cccc(NC(=O)c2cc([N+](=O)[O-])ccc2N2CCCCC2)c1` gave IL-2 act 1, Giardia kill -12, RXFP1 agonist 4%, BRCA1 expr act -3% and RXFP1 antag -3.
`Cc1ccccc1/C=C1\CCCc2ccccc2C1=O` gave IL-2 act -2, Giardia kill 7, RXFP1 agonist 1%, BRCA1 expr act 7.1µM*, RXFP1 antag 16 and NPSR antag -24%.
For O=C(CCCl)Nc1cccc2cccnc12 the results were Giardia kill 3 and BRCA1 expr act -60%.
For Cc1cc(OCc2ccccc2)ccc1/C(O)=C1/C(=O)C(=O)N(Cc2cccnc2)C1c1ccncc1 (stereo not given) the results were IL-2 act -3, Giardia kill 4, RXFP1 agonist 25µM*, BRCA1 expr act 0%, RXFP1 antag 24 and NPSR antag inconclusive.
Screening Cc1c(C(=O)Nc2cccc([N+](=O)[O-])c2)cnn1-c1ccccc1 returned IL-2 act -1, Giardia kill -11, RXFP1 agonist 0%, BRCA1 expr act 2.5µM* and RXFP1 antag 12.
`O=S(=O)(/N=S1/CC=CCN1S(=O)(=O)c1ccccc1)c1ccccc1` (stereo not given) gave IL-2 act -1, Giardia kill -18, RXFP1 agonist -1%, BRCA1 expr act -32%, RXFP1 antag -72* and NPSR antag -6%[46.1 µM].
O=C(Nc1ccc(F)c(Cl)c1)N1CCN2CCCCC2C1 (stereo not given) was read as RXFP1 agonist 2% and RXFP1 antag -7.
Screening Cc1ccn2cc(-c3cnoc3C)nc2c1 returned IL-2 act 0, Giardia kill 26, RXFP1 agonist 0%, BRCA1 expr act 10µM*, RXFP1 antag -2 and NPSR antag 7%[46.1 µM].
`O=C(CCl)N(c1ccc(Cl)cc1)c1c[nH]c2ccccc12` gave IL-2 act -1, Giardia kill 27, RXFP1 agonist 0%, BRCA1 expr act -91%, RXFP1 antag -3 and NPSR antag 7.9µM*.
